Our source for the Potency values is ChEMBL document CHEMBL1201862, “PubChem BioAssay data set” (2004).

SMILES strings stand for the structures. The campaign covered roughly 400,000 compounds. About 2,100 (0.53%) were called active. Not shown: some 14% with an inconclusive outcome. The sample holds actives, similar compounds and a random draw of the others, so the mix is not that of the screen. The rule behind the calls is not given here.

Ataxin-2 (Homo sapiens), sequence (Q99700 whole entry): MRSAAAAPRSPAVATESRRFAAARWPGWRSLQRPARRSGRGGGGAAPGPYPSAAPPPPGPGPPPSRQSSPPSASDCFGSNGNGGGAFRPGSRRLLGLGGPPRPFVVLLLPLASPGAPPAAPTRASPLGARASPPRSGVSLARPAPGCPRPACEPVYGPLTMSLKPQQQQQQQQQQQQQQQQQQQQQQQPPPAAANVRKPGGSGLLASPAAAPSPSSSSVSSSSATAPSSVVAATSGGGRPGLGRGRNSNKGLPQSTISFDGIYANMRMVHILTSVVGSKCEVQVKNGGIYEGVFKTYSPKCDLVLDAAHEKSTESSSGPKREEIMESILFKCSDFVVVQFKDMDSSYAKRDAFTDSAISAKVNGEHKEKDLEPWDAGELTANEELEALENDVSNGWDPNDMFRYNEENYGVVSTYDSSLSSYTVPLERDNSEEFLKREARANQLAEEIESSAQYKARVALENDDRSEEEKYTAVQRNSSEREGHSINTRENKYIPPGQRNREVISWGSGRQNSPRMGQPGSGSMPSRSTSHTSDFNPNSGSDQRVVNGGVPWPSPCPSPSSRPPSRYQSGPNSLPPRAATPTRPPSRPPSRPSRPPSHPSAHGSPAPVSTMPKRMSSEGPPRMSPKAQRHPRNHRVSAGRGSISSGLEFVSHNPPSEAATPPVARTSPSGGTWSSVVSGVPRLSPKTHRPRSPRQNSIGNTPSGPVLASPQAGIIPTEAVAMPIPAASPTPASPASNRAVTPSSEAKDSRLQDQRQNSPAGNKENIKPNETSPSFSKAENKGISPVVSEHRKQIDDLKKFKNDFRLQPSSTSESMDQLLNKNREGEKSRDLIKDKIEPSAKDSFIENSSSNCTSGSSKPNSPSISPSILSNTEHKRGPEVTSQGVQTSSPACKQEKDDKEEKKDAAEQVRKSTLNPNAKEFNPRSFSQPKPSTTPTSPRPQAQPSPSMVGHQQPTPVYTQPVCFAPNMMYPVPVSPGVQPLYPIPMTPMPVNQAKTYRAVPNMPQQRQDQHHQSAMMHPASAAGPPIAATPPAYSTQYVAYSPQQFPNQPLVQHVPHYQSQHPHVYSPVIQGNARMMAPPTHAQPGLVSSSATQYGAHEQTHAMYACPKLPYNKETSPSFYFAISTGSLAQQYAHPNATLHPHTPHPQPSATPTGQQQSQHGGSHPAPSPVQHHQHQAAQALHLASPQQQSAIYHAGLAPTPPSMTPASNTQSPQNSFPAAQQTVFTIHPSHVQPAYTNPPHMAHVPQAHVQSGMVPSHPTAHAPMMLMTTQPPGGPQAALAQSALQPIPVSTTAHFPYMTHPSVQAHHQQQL

This assay addresses Ataxin-2 (Homo sapiens) (UniProt Q99700). In words: qHTS for Inhibitors of ATXN expression. The format is functional. (qHTS replaces the single test concentration by a dilution series.)
For the compound `S=C(c1ccc(-c2ccc(Br)cc2)o1)N1CCCCC1`, the Potency entry is “inactive”.

Regarding `O=C(NN/C=C1/C(=O)N(c2ccc(Cl)cn2)C(=O)c2ccccc21)C1CC1`, the Potency entry is “inactive”. For the compound `CC(C(=O)N1CCOCCOCCOCCOCCOCC1)N1C(=O)c2ccccc2C1=O` (stereo not drawn), the Potency result is “inactive”.

As for `CC(C)=CCc1c2c(c3occ(-c4ccc(O)cc4)c(=O)c3c1O)C=CC(C)(C)O2`, the Potency is 25.1 µM (active). Turning to `Cc1ccc(SC2=C(Sc3ccc(C)cc3)C(=O)c3ccccc3C2=O)cc1`, the Potency entry was “inactive”. On to `CCO/C(O)=C(/Sc1nc(-c2ccccc2)cc(-c2ccccc2)c1C#N)C(C)=O`, for which the Potency entry is “inactive”. On to `O=C(CCN1Cc2ccccc2C1)c1ccc2c(c1)OCCO2`, for which the Potency is 25.1 µM (active). Take `C=CC[C@H](CC(=O)N(CCO)Cc1ccccc1)C(=O)N[C@H](COC(=O)[C@@H](CC=C)CC(=O)OC(C)(C)C)c1ccccc1`: the Potency was 35.5 µM (active). Turning to `CCN(CCNC(=O)C1CCC(=O)N1Cc1ccc(C)cc1)c1ccccc1` (stereo not drawn), the Potency result was “inactive”. As to `CC1CN(CCOCCSc2ccc(Cl)cc2)CC(C)O1` (stereo not drawn), the Potency entry was “inactive”. With `OC[C@@H]1[C@@H](c2ccc(Cl)cc2)C(c2cccc(Cl)c2)=NN1c1ccccc1`, the Potency result is “inactive”.

On to `O=S(=O)(O)c1ccc(SCc2ccccc2)nc1`, for which the Potency entry was “inactive”. The figure for `COc1ccc(-c2nc3ccc(NS(=O)(=O)c4ccc(C)cc4)cc3o2)cc1` is 39.8 µM (active); for `CCOc1ccc(CNC(=O)C2CCCN(c3nnc(C)c4c(C)n(-c5ccccc5)nc34)C2)cc1` (stereo not drawn) it is 15.8 µM (active). For `C=CCC[C@@H](Cc1ccc(F)cc1)C(=O)OC[C@@H](Cc1c[nH]c2ccccc12)NC(=O)[C@H](CC=C)CC(=O)N(CCO)Cc1ccccc1`, the Potency was 22.4 µM (active). As for `COc1ccc(OC)c(Nc2nc(NCc3ccco3)c3ccccc3n2)c1`, the Potency is 39.8 µM (active). The entry for `CSC1=NCCN1S(=O)(=O)c1ccc(F)cc1` is “inactive”.

`COc1ccc2sc(N(CCCN(C)C)C(=O)c3ccc(S(=O)(=O)N4CCCc5ccccc54)cc3)nc2c1`: the Potency is 39.8 µM (active).

`Cc1ccc(C(=O)Sc2cccccc2=O)cc1`: the Potency is 2.51 µM (active). For `COc1cc(/C=C/C(=O)OCC(=O)Nc2ccc([N+](=O)[O-])cc2)ccc1O`, the Potency entry is “inactive”. As for `N#Cc1cccc(-c2csc(C(O)(c3ccccc3)C(F)(F)F)n2)c1` (stereo not drawn), the Potency was 20 µM (active). For `Cn1c(-c2c(N)n(CCc3ccccc3)c3nc4ccccc4nc23)nc2ccccc21`, the Potency result is “inactive”. Turning to `OC[C@@H]1[C@@H](c2ccccc2)C(c2ccccc2)=NN1c1ccccc1`, the Potency result was “inactive”.

For the compound `O=C(N/N=C/c1c[nH]c2ccccc12)c1cc(-c2ccc(-c3ccccc3)cc2)[nH]n1`, the Potency is 39.8 µM (active). Take `Cc1ccc(/N=c2\oc3cc(O)ccc3cc2C(N)=O)cc1`: the Potency result was “inactive”. As for `CNC(=O)c1ccc(-c2sc3nc(N4CCOCC4)c4c(c3c2N)CC(C)(C)OC4)o1`, the entry is “inactive”.

For the compound `CCC1CN(C(=O)NCc2ccc(F)cc2)c2ccccc2O1` (stereo not drawn), the Potency result was “inactive”. On to `O=C(Cn1c(C(F)(F)F)nc2ccccc21)Nc1ccccc1C(=O)O`, for which the Potency entry was “inactive”. For `COc1ccc(NC(=O)c2cc3ccccc3cc2O)cc1`, the Potency result was “inactive”. Regarding `CCOCCCn1c(=N)c(C(=O)NCC2CCCO2)cc2c(=O)n3cc(C)ccc3nc21` (stereo not drawn), the Potency result is “inactive”. Take `O=C(c1cc(Br)ccc1O)N1CCN(S(=O)(=O)Cc2ccccc2)CC1`: the Potency entry was “inactive”. Consider `COc1ccc2cc3cc(C(=O)Nc4ccccc4N4CCN(C)CC4)oc3nc2c1`, for which the Potency is 39.8 µM (active).

With `CCCNC(=O)c1ccc(SCC(=O)N(CC)CC)c([N+](=O)[O-])c1`, the Potency entry is “inactive”.

In the case of `COc1ccc(Cn2cc(C(=O)c3ccc(C)cc3)c(=O)c3cc(OC)c(OC)cc32)cc1`, the Potency is 11.2 µM (active). The entry for `CCOc1ccc(NC(=O)CC(NC(C)=O)c2ccccc2)cc1S(=O)(=O)N1CCCC1` (stereo not drawn) is “inactive”; for `COCCCn1c(=N)c(C(=O)NCc2ccco2)cc2c(=O)n3cccc(C)c3nc21` it is “inactive”. In the case of `CCCn1c(O)nnc1SCC(=O)N(C1CCCCC1)C1CCS(=O)(=O)C1` (stereo not drawn), the Potency result was “inactive”. For the compound `O=C(Nc1ccc(N2CCN(C(=O)c3ccco3)CC2)cc1)c1cc(Br)ccc1Cl`, the Potency is 35.5 µM (active). With `c1ccc(CN2CCN(Cc3nnc(-c4ccccc4)o3)CC2)cc1`, the Potency result is “inactive”. Regarding `COc1ccc(-c2nc(CSCC(=O)N3CCN(c4ccccc4F)CC3)c(C)o2)cc1`, the Potency is 31.6 µM (active). Consider `Cc1cc2nc3c(=O)n(Cc4ccccc4)c(=O)[nH]c3nc2cc1N`, for which the Potency entry was “inactive”. Regarding `COc1ccc(C(=O)COC(=O)c2sc(C)nc2C)cc1OC`, the Potency entry was “inactive”.

Turning to `CC1CCN(c2nc(Cl)nc(Nc3ccc([N+](=O)[O-])cc3)n2)CC1`, the Potency is 39.8 µM (active). `Cn1c(N)c(C(=O)N/N=C/c2ccccc2)sc1=S`: the Potency result is “inactive”. `CCCc1nc2c3ccccc3ccn2c1Cc1ccccc1`: the Potency was 22.4 µM (active). As to `CCOC(=O)c1sc2ncnc(N3CCN(C)CC3)c2c1C`, the Potency result is “inactive”.

Take `COc1ccc(C2CC(c3ccccc3)=NN2c2ccc(Cl)c(C(=O)O)c2)cc1` (stereo not drawn): the Potency entry is “inactive”. With `O=C1OCCN1C(=O)[C@H]1[C@H](c2ccc(F)cc2)C(c2ccccc2)=NN1c1ccccc1`, the Potency entry was “inactive”. For `CC(Sc1nc2ccccc2s1)C(=O)N(C)Cc1ccccc1` (stereo not drawn), the Potency entry is “inactive”. Regarding `CC(Oc1ccccc1F)c1nnc(SCC(=O)N(c2ccccc2)C2CCS(=O)(=O)C2)o1` (stereo not drawn), the Potency entry was “inactive”. On to `CC(OC(=O)Cn1cnc2c1c(=O)n(C)c(=O)n2C)C(=O)Nc1ccc(Cl)cc1` (stereo not drawn), for which the Potency result was “inactive”. With `O=C(c1nnsc1S(=O)(=O)c1ccc(Cl)cc1)N1CCOCC1`, the Potency is 26.7 µM (active).

`CC(C)(C)c1ccc(C2=CC(c3ccccc3)n3ncnc3N2)cc1` (stereo not drawn): the Potency result was “inactive”. On to `Cc1cc(Cl)cc(C)c1OCC(=O)NC1CCCCCC1`, for which the Potency entry was “inactive”. As for `COc1ccc(NC(=O)CSc2nc(C)cs2)c(OC)c1`, the entry is “inactive”. The entry for `O=C(C[n+]1ccccc1)NN=Cc1cc(Br)cc(Br)c1O` is “inactive”; for `O=C1C2C(c3ccccc3)CC=CC2[C@H](c2ccc(C(F)(F)F)cc2)N1Cc1ccccc1` (stereo partly drawn) it is 15.8 µM (active). Consider `COc1ccc(OC)c(-c2c(C#N)c(N)nc3c2c(=O)nc2sccn23)c1`, for which the Potency result was “inactive”.

As to `CCn1nc(NC(=O)c2cccs2)c2cc3ccccc3nc21`, the Potency result was “inactive”. As to `N=c1c(S(=O)(=O)c2ccc(Br)cc2)cc2c(=O)n3ccccc3nc2n1Cc1ccco1`, the Potency entry is “inactive”. As for `C=CCn1c(=O)[nH]c2nc3cc(/N=C/N(C)C)c(C)cc3nc2c1=O`, the entry is “inactive”; as for `C[C@H]1CN([C@@H](C)CO)C(=O)Cc2cc(NC(=O)CCC(F)(F)F)ccc2O[C@H]1CN(C)Cc1ccc(-c2ccccc2)cc1`, 35.5 µM (active).

For the compound `CS(=O)(=O)N(Cc1ccccc1)c1ccc(C(=O)Nc2cccc(Cl)c2)cc1`, the Potency is 17.8 µM (active). As to `Cc1nnc(NC(=O)CSc2cn(CCNC(=O)c3ccccc3)c3ccccc23)s1`, the Potency entry was “inactive”.

Turning to `CC(=O)Nc1nc2n(n1)C(c1ccccc1)C=C(c1ccccc1)N2` (stereo not drawn), the Potency entry is “inactive”. For `Cc1ccc(C2OC34CCCCCC3C(C#N)(C(=N)O4)C2(C#N)C#N)cc1` (stereo not drawn), the Potency result is “inactive”. For the compound `Cn1c(=O)c(=O)n(C)c2cc(S(=O)(=O)CCC(=O)NCc3ccccc3)ccc21`, the Potency result was “inactive”. As for `CCc1ccccc1N1C(=O)[C@@H]2Cc3ccccc3CN2C1=O`, the entry is “inactive”; as for `Nc1cc(Cl)nc(N/N=C/c2c(O)ccc3ccccc23)n1`, “inactive”; as for `C[C@H](CO)N1C[C@H](C)[C@@H](CN(C)Cc2ccc(Cl)c(Cl)c2)Oc2c(NC(=O)C3CC3)cccc2C1=O`, 28.2 µM (active).

With `CCNc1nc(NCC)n2c(SC(C(=O)Nc3cc(Cl)cc(Cl)c3)c3ccccc3)nnc2n1` (stereo not drawn), the Potency is 39.8 µM (active).

Take `CC(C)(C)C(=O)/C=c1\s/c(=C\c2ccc(-c3ccc([N+](=O)[O-])cc3)o2)c(=O)n1CC(=O)NC(N)=O`: the Potency result was “inactive”. The entry for `O=C(Nc1ccc2c(c1)OCCO2)c1cccnc1Oc1ccc(Cl)cc1` is “inactive”.

Consider `Cc1ccc(Cn2c(=O)c3ccccc3n3nc(C)cc23)cc1`, for which the Potency entry was “inactive”. For `COc1ccc(-c2c(C)c3ccc(O)c(CN4CCOCC4)c3oc2=O)cc1OC`, the Potency entry is “inactive”. Turning to `CCc1c(C)c(C#N)c2nc3ccccc3n2c1S`, the Potency result is “inactive”. The entry for `COc1ccccc1CNC(=O)C(C)Sc1ccc(C)cc1` (stereo not drawn) is “inactive”. As to `O=C(Nc1nc2n(n1)C(c1ccc(F)cc1)C=C(c1ccccc1)N2)c1ccc(Cl)cc1` (stereo not drawn), the Potency entry is “inactive”. As to `O=C(c1cc(Br)c(Br)s1)N1CCc2ccccc2C1`, the Potency result was “inactive”. As for `Cc1cccc(C2C=C(c3ccc(C)c(C)c3)Nc3nnnn32)c1` (stereo not drawn), the Potency result was “inactive”. For the compound `C[C@H](CO)N1C[C@H](C)[C@@H](CN(C)C(=O)Nc2ccc3c(c2)OCO3)Oc2c(NC(=O)Nc3ccc(C(F)(F)F)cc3)cccc2C1=O`, the Potency was 22.4 µM (active). As for `CC(C)N1CCN(CC2COc3ccccc3O2)CC1` (stereo not drawn), the entry is “inactive”; as for `Cc1nc2nc(SCC(=O)O)nn2c(C)c1Cc1ccccc1Cl`, “inactive”. For `CCc1cnc2c(c1SC(C(C)=O)C(=O)N(C)C)c(=O)n(C)c(=O)n2C` (stereo not drawn), the Potency was 39.8 µM (active).

For `Cc1ccc(C23OCCN2CCn2nc4ccccc4c23)cc1` (stereo not drawn), the Potency entry is “inactive”. In the case of `CCn1c(=N)c(S(=O)(=O)c2ccccc2)cc2c(=O)n3ccccc3nc21`, the Potency result is “inactive”. Take `COc1ccc(CNc2nc3ccccc3n2C(C)C)cc1`: the Potency result is “inactive”. As for `Cc1ccc(/C=N/N2C(=O)c3ccccc3NC2c2ccc(C)cc2)cc1` (stereo not drawn), the Potency result was “inactive”. As for `CNc1c2cccc(C)c2nc2c(C(=O)NCCN(C)C)cccc12`, the figure is 0.794 µM (active); as for `COc1ccccc1C(=O)Nc1c(C(=O)N(C)Cc2ccccc2)sc2nc(C)c(Cl)c(C)c12`, 11.2 µM (active); as for `COC(CNC(=O)c1ccc2c3c(onc13)-c1ccccc1C2=O)OC`, 22.4 µM (active). Regarding `Cc1cccc(C)c1Nc1sc(C(=O)c2ccccc2)c(N)c1C(=O)Nc1ccc(F)cc1`, the Potency was 28.2 µM (active).

`COc1ccc(CNc2cccc3[nH]c(C(F)(F)F)nc23)cc1OC`: the Potency result was “inactive”.

As for `C=CCn1c(=N)c(C(=O)NCCCOC)cc2c(=O)n3cccc(C)c3nc21`, the Potency result was “inactive”.

As to `N=c1c(C(=O)NCc2ccc(F)cc2)cc2c(=O)n3ccccc3nc2n1CC1CCCO1` (stereo not drawn), the Potency result was “inactive”. For the compound `O=C(COc1ccc(S(=O)(=O)N2CCOCC2)cc1Cl)NCc1ccc2c(c1)OCO2`, the Potency result was “inactive”. Take `CCn1c(/C=C/c2cc[n+](C)cc2)nc2ccccc21`: the Potency entry is “inactive”.

With `COc1ccc(-c2csc(NC(=O)CSc3n[nH]c(N)n3)n2)cc1`, the Potency result was “inactive”.
